Shown is part of a subset that was picked to be rich in hits.
Dicer processing = human Dicer pre-microRNA cleavage inhibition; 47,000 tested, 6% active; Q9UPY3; AID 1347074; z-score at 25 µM; cat-ELCCA pre-miR-21 Dicer processing, chemiluminescence; active compounds read high; in the data active = z-score above about 3, passing the limit was not always enough;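 also: plate controls were vehicle for no effect and no enzyme for full effect; higher signal means more uncleaved substrate so more Dicer inhibition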
Starred values were filed as active, the others as inactive.

Cc1ccc(S(=O)(=O)/C(C#N)=C/Nc2cc(C(F)(F)F)cc(C(F)(F)F)c2)cc1 was read as Dicer processing 3.7*.
Screening Cc1csc(NC(=O)C(F)(F)F)c1C(N)=O returned Dicer processing -1.1.
For O=C(Nc1ccc2ccccc2n1)c1ccccc1Cl the results were Dicer processing 3.2*.
`COc1ccc([N+](=O)[O-])c(OC)c1C(=O)NCC1CC1` gave Dicer processing 4.9*.
Screening CCc1ccc(-c2cn3c4ccccc4nc3n2CCO)cc1 returned Dicer processing -0.98.
`N/C(=N\OC(=O)CCn1cccc(C(F)(F)F)c1=O)c1cccc(Cl)c1` gave Dicer processing -1.1.
Screening CC(C)c1ccc(C2C(C#N)=C(N)Oc3cc(O)ccc32)cc1 (stereo not drawn) returned Dicer processing 4.9*.
`O=C(O)COCC(=O)NCCN1CCNC1=O` gave Dicer processing 0.67.
Screening COc1ccccc1C1N(c2ccccc2)OC(=O)N1c1ccccc1 (stereo not drawn) returned Dicer processing 0.2.
CC1(C)CC(=O)C2=C(C1)Nc1nonc1NC2c1cccnc1 (stereo not drawn) was read as Dicer processing 0.59.
`O=S(=O)(Nc1ncccn1)c1ccc(N=Cc2ccccc2O)cc1` gave Dicer processing 2.
Screening CNc1ccc(Br)cc1C(O)c1ccccc1 (stereo not drawn) returned Dicer processing 3.4*.
For Fc1ccc(C2Sc3ccccc3N=C3c4ccccc4SCC32)cc1 (stereo not drawn) the results were Dicer processing -2.3.
`COc1ccc(NC(=O)c2scc(S(=O)(=O)C(C)C)c2N)cc1` gave Dicer processing -0.51.
For O=C(/C=C/C(=O)Oc1ccc(Cl)cc1Cl)Oc1ccc(Cl)cc1Cl the results were Dicer processing 3.7*.
Cc1nc(C)c(-c2ccn(C(=O)Nc3ccc(Cl)cc3)n2)s1 was read as Dicer processing 0.95.
Screening CSc1ccc(C2Nc3ccccc3NC3=C2C(=O)CC(c2ccccc2)C3)cc1 (stereo not drawn) returned Dicer processing 2.1.
`COc1ccc(N2C(=O)C3C4C=CC(CC4)C3C2=O)cc1` (stereo not drawn) gave Dicer processing 1.
Cc1cc(NC(=O)c2cc(Cl)cc(Cl)c2)n(-c2ccccc2)n1 was read as Dicer processing -2.
Screening Cc1ccccc1Nc1nc(C2(C)CC(C(C)C)C(=O)O2)cs1 (stereo not drawn) returned Dicer processing -0.01.
Screening CCCCNC(=O)n1nc(SC)cc1-c1sc(-c2cccs2)nc1C returned Dicer processing 0.33.
Screening O=[N+]([O-])c1ccc(CSc2cc(-c3ccccc3)nc3ncnn23)cc1 returned Dicer processing -1.8.
Screening COc1ccc(CN2CCN(Cc3cc(Br)ccc3O)CC2)cc1OC returned Dicer processing 2.
For Cc1ccc(C2SCC(=O)N2c2ccc3ccccc3c2)cc1 (stereo not drawn) the results were Dicer processing -0.71.
`Cc1cc(NC(=S)NC(C)(C)C)ccc1Br` gave Dicer processing -0.67.
Cc1cc(=O)[nH]c(SCC(N)=O)n1 was read as Dicer processing 4.6*.
Screening Cc1ccc(F)cc1S(=O)(=O)Nc1ccc2c(c1)OCC1CCCN21 (stereo not drawn) returned Dicer processing 6.5*.
`COc1ccc(CNCc2ccc(OC)c(OC)c2)cc1C` gave Dicer processing 0.23.
`COc1ccc(Cl)cc1NC(=O)Nc1ccc(C(F)(F)F)cn1` gave Dicer processing -1.6.
Screening CCOC(=O)C(Cc1c[nH]c2ccccc12)NS(=O)(=O)c1ccc(Cl)cc1 (stereo not drawn) returned Dicer processing 0.62.
`CCCc1c(O)nc2ccccn2c1=O` gave Dicer processing 0.21.
Cc1cc(N/C=C2\C(=O)c3c(sc(C)c3C)N(C)S2(=O)=O)nc(C)n1 was read as Dicer processing 3.6*.
CCN(CC)c1ccc(C2C3=C(CC(C)(C)CC3=O)Nc3ncnn32)cc1 (stereo not drawn) was read as Dicer processing 2.2.
`COc1ccc(CCn2c(=O)c3cc4c(=O)n(CCc5ccc(OC)c(OC)c5)c(=O)c4cc3c2=O)cc1OC` gave Dicer processing 0.62.
Screening COc1cc(/C=C/c2nc(=O)c3ccccc3o2)ccc1O returned Dicer processing 1.2.
CCOC(=O)C(C)c1nc2ccccc2[nH]c1=O (stereo not drawn) was read as Dicer processing 3.
CCOC(=O)Cc1nnc2c(N(CC)c3ccccc3)nc3nonc3n12 was read as Dicer processing 2.3.
O=C(CSc1nnc(-c2ccccc2)c(-c2ccccc2)n1)N1CCc2ccccc21 was read as Dicer processing -0.32.
CN(C)/C=N/c1ncc(C(F)(F)F)cc1Cl was read as Dicer processing 0.92.
Screening Cc1cc(OC(=O)c2ccccc2)n(-c2ccccc2)n1 returned Dicer processing -5.
O=C(Oc1ccc(OC(=O)c2ccco2)c(Cl)c1)c1ccco1 was read as Dicer processing 7.4*.
For CC1=C(C(=O)OC(C)C)C(c2ccc(N(C)C)cc2)C2=C(CCCC2=O)N1 (stereo not drawn) the results were Dicer processing -1.2.
Cc1nn2c3c(cnc2c1-c1ccccc1)C(=O)CC(c1cccc(Cl)c1)C3 (stereo not drawn) was read as Dicer processing -0.29.
CCSC1=C(C#N)C(c2ccccc2)CC(=O)N1 (stereo not drawn) was read as Dicer processing 0.38.
Cc1c(C#N)c(Sc2n[nH]c(-c3cc(Cl)cc(Cl)c3)n2)nc2ccccc12 was read as Dicer processing 0.26.
`COc1ccc(NC(=O)Nc2cccc(NC(=O)Nc3ccc(OC)cc3)c2F)cc1` gave Dicer processing -0.32.
`Cc1ccc(N2C(=O)C3C(c4ccccc4)OC4(C(=O)c5ccccc5C4=O)C3C2=O)cc1Cl` (stereo not drawn) gave Dicer processing -0.12.
For CCc1nnc2sc(-c3ccc(N)cc3)nn12 the results were Dicer processing 3.4*.
Screening O=C(Oc1ccc2c(=O)ccoc2c1)c1ccc(Cl)cc1Cl returned Dicer processing 2.1.
For O=C(OCc1ccccn1)c1ccc(COc2ccc3ccccc3c2)o1 the results were Dicer processing 3*.
`Cc1ccc(NS(=O)(=O)c2ccc(S(N)(=O)=O)cc2)cc1` gave Dicer processing -1.7.
`Cc1ccc(NC(=O)NN(C)C)cc1NC(=O)NN(C)C` gave Dicer processing 0.97.
`CN(C)CCCNCc1cccn1C` gave Dicer processing 3.1*.
For CC(C)Oc1ccccc1C1Nc2ccccc2NC2=C1C(=O)CC(c1ccccc1)C2 (stereo not drawn) the results were Dicer processing 5.7*.
Screening Nc1ccc(-c2nc3ccc(N)cc3o2)cc1 returned Dicer processing -0.21.
For Cc1ccc2nc(C3CCCCC3)cc(C(=O)O)c2c1 the results were Dicer processing 8.6.
C/C(=N\OC(=O)c1ccc(Cl)cc1)c1ccn(S(=O)(=O)c2ccc(Cl)cc2)c1 was read as Dicer processing 11*.
Screening NC(Cc1c[nH]c2ccccc12)C(=O)O (stereo not drawn) returned Dicer processing 2.3.
`CC(=O)N(c1ccc(NS(=O)(=O)c2c(C)noc2C)cn1)S(=O)(=O)c1c(C)noc1C` gave Dicer processing 0.04.
`CCOc1ccc(C2/C(=C(/O)c3ccc(C)cc3)C(=O)C(=O)N2CC(C)O)cc1` (stereo not drawn) gave Dicer processing -0.91.
For COc1cc(CNCc2cc(Br)ccc2OC)cc(OC)c1 the results were Dicer processing 0.2.
`O=C1c2ccccc2S(=O)(=O)N1CCCCN1CCN(c2ncccn2)CC1` gave Dicer processing 0.08.
For O=C(c1ccc(Cl)cc1)N1CCSC1=S the results were Dicer processing -1.4.

Screening data from PubChem BioAssay.
